Reference: the OligoGym collection

Biological target: KCNRG
Assay: pooled miR-30 sensor sort-seq; sequence = guide strand
Settings: shRNA

Compared with TATGATGATAGTCTCTGGTTTT, TTCTAGTGCTGACCAAATGAAA is lower in sensor-assay potency score (higher = more potent): -0.744 for the first, -1.49 for the second.

Compared with TAGAAACATACCTGACTCCAGT, TTTTATAGAAACATACCTGACT is lower in sensor-assay potency score (higher = more potent): -0.214 for the first, -0.489 for the second.

Compared with TTCGTGATGAGCACTTCAGGGC, TTTGTCTTCAGAAGATACTGTT is lower in sensor-assay potency score (higher = more potent): 0.363 for the first, -0.101 for the second.

First: TTTTGGTGTTTCATTCGTGATG
Second: TTTTGTCTTCAGAAGATACTGT
The sensor-assay potency score (higher = more potent) of the first is lower: -1.02 for the first, 0.229 for the second.

First: TACTGTTCTAGTGCTGACCAAA
Second: TATAGCATTCAGTTTTGTCTTC
The sensor-assay potency score (higher = more potent) of the first is lower: -1.23 for the first, 0.0468 for the second.

Biological target: KCNS2
Assay: as above
Settings: shRNA

Going from TAGTCCCTTAAATTGACCGAAG to TCGAAGTAGAACTCCCGCTGGA, the sensor-assay potency score (higher = more potent) rises from -1.33 to -0.212.

Compared with TTCTTTGTAGCTGTATTTCAAA, TAGGGCATTCTTGAAGAACTTG is higher in sensor-assay potency score (higher = more potent): -1 for the first, -0.408 for the second.

Going from TTACACCATAACCATAAGGTGC to TTTATGGGCATAATAGTCCCTT, the sensor-assay potency score (higher = more potent) rises from -1.42 to -0.514.

First: TAGAATAGCGTACACGATGGAC
Second: TGCTCCACGATTTCGAACCTAG
The sensor-assay potency score (higher = more potent) of the first is higher: -0.475 for the first, -0.681 for the second.

Compared with TACTCCTTACACCATAACCATA, TAGAAATGCAGCACGTAGGGGA is higher in sensor-assay potency score (higher = more potent): -1.82 for the first, 0.48 for the second.

First: TTAAACTGAGTTCACTTGGTGA
Second: TTTAAACTGAGTTCACTTGGTG
The sensor-assay potency score (higher = more potent) of the first is lower: -0.682 for the first, 0.664 for the second.

Biological target: KCTD3
Assay: as above
Settings: shRNA

Going from TGATTCTGTAACACACAGCAAA to TTTGAGTAGCTCTTCTTCGGTT, the sensor-assay potency score (higher = more potent) rises from -1.06 to -0.151.

Going from TGTAGTACAGTCAACAGCCTGG to TTATCTTTCATTCGCAAGGGGA, the sensor-assay potency score (higher = more potent) falls from 0.267 to -0.381.

First: TTGCATTTAAAGCTACTCGTTC
Second: AGGAACAACATCTTGAACCTGC
The sensor-assay potency score (higher = more potent) of the first is higher: -0.407 for the first, -0.641 for the second.

Compared with TTGTAGTACAGTCAACAGCCTG, TAGTTATAGGAACAACATCTTG is lower in sensor-assay potency score (higher = more potent): -1.16 for the first, -1.48 for the second.

Compared with TTTAAATTTACAATTACCCTAT, TATCAATAAATATAGCACCAGT is lower in sensor-assay potency score (higher = more potent): 0.0082 for the first, -0.952 for the second.

With TTGAGTAGCTCTTCTTCGGTTG the sensor-assay potency score (higher = more potent) was -0.328.

Biological target: KDELR1
Assay: as above
Settings: shRNA

Going from AGGAACTCCACTCTGAACGTGT to TTGAGCAGTAGCAAGATGATGG, the sensor-assay potency score (higher = more potent) rises from -0.99 to -0.401.

First: TTGCTCACCATGAACAGCTGCG
Second: TAGACCACCTTCATACACGTGT
The sensor-assay potency score (higher = more potent) of the first is lower: -0.0886 for the first, 0.283 for the second.

Compared with TTGAAGAGATAGAGCGTGCGGT, TAAATCAACCAGACCGTGGTGA is higher in sensor-assay potency score (higher = more potent): -0.25 for the first, 0.82 for the second.

TAGGACTTTGGTGATATAGAGG gave a sensor-assay potency score (higher = more potent) of -1.32.
